# Source: PubChem BioAssay
# An excerpt weighted towards active compounds, which were near 2.8% of everything screened.
# WRN inhibitor: WRN helicase (human) inhibition. 360,000 compounds, 0.46% hits. WRN helicase unwinding, fluorescent forked duplex, kinetic. AID 651768. Potency, µM (series often up to 114 µM), without a hit: at the top dose activity change, negative = inhibition, hits mostly inhibitors; note: potency is the fitted concentration of half-maximal effect; % is set by controls: 0 for no effect and ±100 for the full control effect; nearly all actives have a fitted effect of over 55% in size
#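 Enzyme (20 nM final) and test compound sit together 15 min at room temperature before substrate addition. Substrate is a single-forked duplex oligonucleotide (100 nM) labelled with fluorophore and quencher, with 2 mM ATP; helicase unwinding raises red fluorescence, read kinetically.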
# Pol iota inh: inhibitors of human DNA polymerase iota; Pol iota fluorescent replication assay, 10 min; Potency, µM (highest dose often 115 µM), for the others: top-dose activity, negative = inhibition, hits mostly inhibitors; 390,000 compounds, 1% hits; AID 588590; note: potency is the fitted concentration of half-maximal effect
#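 Pol iota at 10 nM preincubated 15 min with compounds at room temperature; reaction started with fluorescent substrate, 50 nM final. Fluorescence read kinetically at 0 and 10 min; buffer-only wells as negative control.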
# PI5P4K alpha inh: blocks human PI5P4K alpha kinase activity. P48426. PI5P4Kalpha enzyme, ADP-Glo luminescence, 60 min; stronger effect = lower value. max response, %. 330,000 compounds, 1.2% hits; active = max response of -50% or lower; inconclusive = between -30% and -50%; inactive = -30% or higher; note: value at the top dose of about 77 µM; % is set by controls: 0 for no effect and ±100 for the full control effect
# Target sequence (P48426 whole entry, looked up): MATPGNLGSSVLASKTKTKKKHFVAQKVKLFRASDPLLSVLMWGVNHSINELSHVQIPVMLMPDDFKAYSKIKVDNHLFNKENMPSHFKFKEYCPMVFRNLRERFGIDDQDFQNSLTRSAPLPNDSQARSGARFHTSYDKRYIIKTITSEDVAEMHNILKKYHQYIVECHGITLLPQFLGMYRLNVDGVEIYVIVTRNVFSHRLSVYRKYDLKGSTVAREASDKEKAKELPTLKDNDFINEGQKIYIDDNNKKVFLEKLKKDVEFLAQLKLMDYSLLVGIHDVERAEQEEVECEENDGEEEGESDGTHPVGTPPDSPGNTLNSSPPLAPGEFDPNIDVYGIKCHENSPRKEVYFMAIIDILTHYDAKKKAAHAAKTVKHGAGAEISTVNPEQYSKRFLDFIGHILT
#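 PI5P4Kalpha ADP-Glo assay; 5 microM ATP final; 60 min RT reaction; HEPES pH 7.4/EGTA/CHAPS, 5% DMSO; controls lacking substrate or enzyme; luminescent end-point.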
# Pol eta inh-1: inhibitors of human DNA polymerase eta | Q9Y253 | recombinant Pol eta, fluorescent DNA replication assay | Potency, µM (series often up to 114 µM), for inactives: top-dose activity change, negative = inhibition, hits mostly inhibitors | 390,000 compounds, 1.2% hits | AID 588591; note: potency is the fitted concentration of half-maximal effect; % is set by controls: 0 for no effect and ±100 for the full control effect
#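 Pol eta (10 nM) was preincubated with compounds for 15 min at room temperature, after which fluorescent replication substrate (50 nM final) was added to start the reaction. Fluorescence was read kinetically at 0 and 10 min.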
# Pol kappa inh-1: DNA polymerase kappa (human) inhibition. Q9UBT6. purified Pol kappa, fluorescent DNA synthesis assay, 10 min. Potency, µM (titrated, usually from 107 µM), for the others: at the highest dose activity, negative = inhibition, hits mostly inhibitors. 400,000 compounds, 0.53% hits; note: potency is the fitted concentration of half-maximal effect; % is set by controls: 0 for no effect and ±100 for the full control effect
#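 50 nM final substrate added after 15 min RT preincubation of 10 nM Pol kappa with compound; fluorescence read at 0 and 10 min.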
# POLB inh: blocks human DNA polymerase beta activity; P06746; Pol beta primer extension/strand displacement, fluorescence kinetic; Potency, µM (top dose mostly 114 µM), inactives show at the top dose activity change, negative = inhibition, most hits filed as inhibitors; 340,000 compounds, 1.3% hits; AID 485314; note: potency is the fitted concentration of half-maximal effect; % is set by controls: 0 for no effect and ±100 for the full control effect
#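 Preincubation: enzyme (10 nM) with compound, 15 min, RT. Reaction: substrate added to 50 nM final. Reads: 0 and 10 min. Analysis: normalized, Hill fit.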
# Pol iota confirm: Confirm cherry-picked inhibitors of human polymerase iota | shares compounds with Pol kappa inh-1 | Pol iota primer extension, TAMRA/BHQ fluorescence | Potency, µM, actives largely listed as inhibitors | 1,500 compounds, 77% hits | AID 720496; note: potency is the fitted concentration of half-maximal effect
# Pol kappa inh-2: Pol kappa (human) inhibition, cherry-pick confirmation; shares compounds with Pol eta inh-1; purified Pol-kappa, fluorescent strand-displacement substrate; Potency, µM, actives largely listed as inhibitors; 920 compounds, 76% hits; AID 720501; note: potency is the fitted concentration of half-maximal effect
# Pol eta inh-2: Pol eta (human) inhibition, cherry-pick confirmation. AID 720502. Pol eta primer extension, TAMRA/BHQ fluorescence, 10 min. Potency, µM, actives largely listed as inhibitors. shares compounds with Pol eta inh-1. 2,600 compounds, 64% hits; note: potency is the fitted concentration of half-maximal effect
# Starred values were filed as active, the others as inactive; ? = inconclusive; / = no result given; [ ] = another dose, or the depositor's remark. Unless noted, calls come from the whole dose curve; as a rule, active = well fitted curve in the direction sought with a large enough effect; inconclusive = small, poorly fitted or top-dose-only effect, or another doubt; inactive = no such curve, though single readings can be large; an effect the other way counts as inactive or inconclusive.
SMILES,WRN inhibitor,Pol iota inh,PI5P4K alpha inh,Pol eta inh-1,Pol kappa inh-1,POLB inh,Pol iota confirm,Pol kappa inh-2,Pol eta inh-2
O=C(O)/C=C/c1ccc(O)c(O)c1,2%,10%,?,-17%,?,?,/,/,/
C[C@H](NC(=O)c1ccccc1)C(=O)OCC(=O)Nc1ccc(Cl)cn1,5%,/,-17,-7%,/,/,/,/,/
CC(C)N1CCc2c(sc(NC(=O)CN3C(=O)c4ccccc4C3=O)c2C(N)=O)C1,1%,17%,0,-8%,-14%,5%,/,/,/
O=C(/C=C/c1ccc(O)c(O)c1)OC1C(O)CC(OC(=O)/C=C/c2ccc(O)c(O)c2)(C(=O)O)CC1O (stereo unspecified),-3%,5µM*,15,?,?,1.4µM*,24*,/,/
C=Cc1ccc(CN2C(=O)N(c3ccc(CC)cc3)S(=O)(=O)c3ccccc32)cc1,/,24%,/,-13%,-12%[60.1 µM],-1%,/,/,/
O=C(Nc1ccc(S(=O)(=O)Nc2nccs2)cc1)c1nn(-c2ccccc2)ccc1=O,79µM*,-8%,?,6.3µM*,2%,?,21*,12*,24*
CCOC(=O)c1cc2c(=O)n3ccccc3nc2n(C(C)C)c1=NC(=O)c1cc2ccccc2o1,/,15%,/,-23%,-10%,-20%,/,/,/
O=C(CCc1ccc(S(=O)(=O)N2CCOCC2)cc1)N/N=C/c1ccc(O)c(O)c1O,79µM*,2.8µM*,?,?,8.9µM*,13µM*,?,/,/
Clc1nc(Oc2ccccc2)nc(-c2cn(-c3ccccc3)c3ccccc23)n1,-11%,1%,-10,-12%,12%,-29%,/,/,/
C=CC1=C(C(=O)O)N2C(=O)[C@@H](NC(=O)/C(=N\O)c3csc(N)n3)[C@H]2SC1 (stereo in doubt),-17%,?,?,?,?,/,/,/,?
COc1ccc2nc(-n3c(O)c(C4=c5ccccc5=NC4=O)[nH]c3=S)sc2c1,25µM*,?,-67*,8.9µM*,?,8.9µM*,27*,17*,27*
CN(C)c1ccc(/C=C2\SC(=S)N(Nc3ncc(C(F)(F)F)cc3Cl)C2=O)cc1,50µM*,11µM*,/,45µM*,18µM*,-1%,21*,/,19*
COc1cc(-c2cc(=O)c3c(O)c(OC)c(OC)c(O)c3o2)ccc1O,?,?,?,7.1µM*,25µM*,7.1µM*,7.5*,/,27*
C/C(N)=C(/C#N)C(=O)CSc1nc2ccccc2c(=O)n1Cc1ccc(F)cc1,-17%[11.6 µM],11µM*,-58*,20µM*,79µM*,7.9µM*,42*,38*,48*
O=C(CSc1nnc(SCc2ccccc2)s1)N/N=C/C=C/c1ccco1,40µM*,14µM*,-96*,2.8µM*,25µM*,10µM*,15*,15*,19*
S=c1[nH]nc(-c2ccncc2)n1/N=C/C=C/c1ccco1,?,?,?,28µM*,-89%,20µM*,42*,30*,27*
CCOc1ccc2[nH]c(=O)c(CN(Cc3ccco3)Cc3nnnn3Cc3ccccc3)cc2c1,-19%,-16%,/,-9%,-12%,-18%,/,/,/
COC(=O)CN1C(=O)S/C(=C/c2ccc(N3CCCCC3)o2)C1=O,?,?,/,?,-4%,4%,/,/,/
COc1ccc(/C=C2\C(=O)NC(=O)c3ccccc32)cc1OC,-12%,32µM*,-2,20µM*,-18%,/,84*,/,30*
NC(=O)c1nc(C(=O)N2CCN(c3ccccc3)CC2)c2ccccc2n1,-1%,9%,-1,-5%,-5%,/,/,/,/
O=C(Oc1c(Br)cc(Br)c2cccnc12)N1CCCCC1,2%,1%,0,-12%,-19%,7%,/,/,/
CCn1nc(-c2ccc(C)cc2)nc2c(=O)n(C)c(=O)nc1-2,/,-93%,/,/,-18%,/,2.4*,/,1.7*
O=C(N/N=C/c1ccoc1)c1ccc(Cl)cc1,0%,?,-10,-2%,2%,-6%,/,/,/
Cc1ccc(SC2=C(N(C)C)C(=O)c3ccccc3C2=O)cc1,-11%,20µM*,0,8.9µM*,-19%,/,?,/,76*
O=c1nc2s/c(=C\c3ccco3)c(=O)n2nc1Cc1ccc(F)cc1,50µM*,10µM*,-56*,7.1µM*,20µM*,2.8µM*,38*,/,30*
SMILES,WRN inhibitor,Pol iota inh,PI5P4K alpha inh,Pol eta inh-1,Pol kappa inh-1,POLB inh,Pol iota confirm,Pol kappa inh-2,Pol eta inh-2
CC(=O)Nc1ccc(C(=O)/C=C/c2ccco2)cc1,?,?,-27,25µM*,45µM*,25µM*,?,/,38*
COc1cc(-c2cc(C(=O)Nc3ccccc3N3CCOCC3)c3ccccc3n2)cc(OC)c1OC,7%,65%,0,-22%,2%,-1%,/,/,/
Oc1ccc(/C=N/Nc2ccc(Cl)nn2)c(O)c1O,?,?,-71*,10µM*,?,18µM*,17*,/,30*
Cn1cnnc1SCC(=O)Nc1sc2c(c1C(N)=O)CCC2,13µM*,?,/,22µM*,?,14µM*,67*,/,43*
Cc1cc(C)cc(NC(=O)C(=O)NCCc2sc(-c3cccc(F)c3)nc2C)c1,/,-2%,/,-12%,0%[60.1 µM],8%,/,/,/
CC(=O)Nc1ccc(S(=O)(=O)Nc2nc3ccccc3nc2Nc2ccc(S(N)(=O)=O)cc2)cc1,-12%,155%,-7,-7%,-13%,22%,/,/,/
O=C(N/N=C/c1ccccc1)c1ccc(NC(=O)c2ccc(F)cc2)cc1,0%,131%,-13,-14%,0%,-2%,/,/,/
COc1c(-c2ccc(O)c(O)c2)oc2cc(O)cc(O)c2c1=O,32µM*,?,?,8.9µM*,14µM*,4.5µM*,42*,/,24*
O=C(CCN1C(=O)/C(=C/c2ccc(Cl)cc2)SC1=S)Nc1cccc(C(=O)O)c1,56µM*,50%,-3,89µM*,-15%,-10%,?,/,/
COc1ccc(C(CC(=O)N2CCCC2)c2c(OC)cc(OC)c3c(-c4ccccc4)cc(=O)oc23)cc1 (stereo unspecified),-11%[11.6 µM],71µM*,?,?,79µM*,35µM*,34*,/,76*
CC(C)c1ccc(NC(=O)Cn2c(=O)n(CC3CCC(C(=O)NCCc4ccccc4)CC3)c(=O)c3ccccc32)cc1 (stereo unspecified),/,23%,/,-14%,-11%,1%,/,/,/
